Measured values taken from ChEMBL document CHEMBL3988442, “University of Dundee, Small-Polar-MMV Screening Library” (2021).
For some assays here: Entries with a potency or affinity are not part of this list.

Tests used:
Parameters in all cases: scale not given: direction of the effect not stated beside the values
[1] = target: Protein translocase subunit SecA (Escherichia coli (strain K12)) (UniProt P10408); assay: Assay to Identify E. coli SecA ATPase Inhibitors; assay type: functional; conditions: 30 µM
Protein translocase subunit SecA (Escherichia coli (strain K12)), sequence (P10408 whole entry): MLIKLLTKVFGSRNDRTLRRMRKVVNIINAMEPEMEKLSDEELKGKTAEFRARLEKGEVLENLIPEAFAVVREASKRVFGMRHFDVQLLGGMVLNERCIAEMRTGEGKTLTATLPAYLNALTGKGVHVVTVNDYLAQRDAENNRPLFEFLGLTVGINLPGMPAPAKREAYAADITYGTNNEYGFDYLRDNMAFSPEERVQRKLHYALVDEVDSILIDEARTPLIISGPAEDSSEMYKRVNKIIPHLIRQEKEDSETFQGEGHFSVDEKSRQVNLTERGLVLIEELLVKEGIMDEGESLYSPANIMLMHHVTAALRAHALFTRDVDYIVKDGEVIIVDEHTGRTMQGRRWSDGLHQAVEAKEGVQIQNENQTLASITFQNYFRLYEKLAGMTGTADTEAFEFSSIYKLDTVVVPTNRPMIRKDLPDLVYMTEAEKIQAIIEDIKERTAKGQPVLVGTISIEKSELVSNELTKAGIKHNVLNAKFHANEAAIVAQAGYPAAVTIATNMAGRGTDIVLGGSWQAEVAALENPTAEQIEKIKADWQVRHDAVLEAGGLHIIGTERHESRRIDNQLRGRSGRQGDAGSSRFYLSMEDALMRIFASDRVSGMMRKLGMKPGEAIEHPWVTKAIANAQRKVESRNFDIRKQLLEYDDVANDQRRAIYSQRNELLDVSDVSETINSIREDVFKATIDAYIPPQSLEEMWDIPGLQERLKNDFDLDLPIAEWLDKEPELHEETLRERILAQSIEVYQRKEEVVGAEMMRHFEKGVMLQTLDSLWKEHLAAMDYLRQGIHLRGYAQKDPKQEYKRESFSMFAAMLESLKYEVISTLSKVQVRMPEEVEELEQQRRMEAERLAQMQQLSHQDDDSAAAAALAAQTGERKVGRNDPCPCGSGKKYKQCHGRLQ

[2] = target: T1, Ubiquitin-activating enzyme e1, putative (Leishmania donovani (strain BPK282A1)) (UniProt E9BSI1); assay: Leishmania donovani Ubiquitin Activating Enzyme (LdE1); assay type: functional; conditions: 30 µM
T1 sequence (whole entry): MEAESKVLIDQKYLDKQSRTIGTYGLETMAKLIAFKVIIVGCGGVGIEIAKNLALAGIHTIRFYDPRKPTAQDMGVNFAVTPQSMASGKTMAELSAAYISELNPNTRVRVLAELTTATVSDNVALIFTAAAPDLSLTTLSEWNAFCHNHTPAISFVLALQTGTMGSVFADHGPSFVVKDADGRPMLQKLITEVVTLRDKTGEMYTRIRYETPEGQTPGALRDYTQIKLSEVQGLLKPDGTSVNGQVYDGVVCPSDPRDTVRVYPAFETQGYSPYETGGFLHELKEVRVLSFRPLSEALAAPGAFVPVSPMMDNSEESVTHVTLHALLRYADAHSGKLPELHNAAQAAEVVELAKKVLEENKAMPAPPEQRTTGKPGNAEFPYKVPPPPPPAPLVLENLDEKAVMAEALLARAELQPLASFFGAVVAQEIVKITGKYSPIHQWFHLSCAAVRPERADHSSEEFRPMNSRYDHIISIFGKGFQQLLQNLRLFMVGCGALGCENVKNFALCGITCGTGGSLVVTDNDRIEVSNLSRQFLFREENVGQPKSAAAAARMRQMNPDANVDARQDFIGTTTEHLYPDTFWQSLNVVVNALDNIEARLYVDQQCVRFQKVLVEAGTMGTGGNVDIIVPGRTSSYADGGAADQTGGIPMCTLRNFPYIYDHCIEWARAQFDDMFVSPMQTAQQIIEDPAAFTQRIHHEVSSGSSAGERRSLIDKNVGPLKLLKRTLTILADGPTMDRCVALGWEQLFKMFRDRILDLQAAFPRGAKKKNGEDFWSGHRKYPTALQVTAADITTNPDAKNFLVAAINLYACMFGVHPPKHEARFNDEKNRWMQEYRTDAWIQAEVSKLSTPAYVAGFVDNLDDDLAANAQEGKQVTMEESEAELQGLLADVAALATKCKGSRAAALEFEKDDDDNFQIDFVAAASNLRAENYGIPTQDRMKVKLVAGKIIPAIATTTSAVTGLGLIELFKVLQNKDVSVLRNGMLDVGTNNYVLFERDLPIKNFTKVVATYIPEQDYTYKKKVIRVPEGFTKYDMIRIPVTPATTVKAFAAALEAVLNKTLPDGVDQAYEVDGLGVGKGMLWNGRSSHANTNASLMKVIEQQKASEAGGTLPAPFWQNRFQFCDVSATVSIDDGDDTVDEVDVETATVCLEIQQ

[3] = target: AMP-activated protein kinase, AMPK (Homo sapiens) (UniProt P54646+O43741+P54619+Q9UGJ0+Q9Y478+Q13131+Q9UGI9); assay: AMP-dependent Kinase enzyme assay. An in vitro enzyme assay that detects ADP turnover that is directly proportional to AMPK activity. This uses naive AMPK that is activated during the assay with MK-8722; assay type: functional; conditions: 30 µM
[4] = target: Sialic acid-binding Ig-like lectin 9 (Homo sapiens) (UniProt Q9Y336); assay: Hs-Siglec9 ALPHAscreen SOP 20170721; conditions: 10 µM
Sialic acid-binding Ig-like lectin 9 (Homo sapiens), sequence (Q9Y336 whole entry): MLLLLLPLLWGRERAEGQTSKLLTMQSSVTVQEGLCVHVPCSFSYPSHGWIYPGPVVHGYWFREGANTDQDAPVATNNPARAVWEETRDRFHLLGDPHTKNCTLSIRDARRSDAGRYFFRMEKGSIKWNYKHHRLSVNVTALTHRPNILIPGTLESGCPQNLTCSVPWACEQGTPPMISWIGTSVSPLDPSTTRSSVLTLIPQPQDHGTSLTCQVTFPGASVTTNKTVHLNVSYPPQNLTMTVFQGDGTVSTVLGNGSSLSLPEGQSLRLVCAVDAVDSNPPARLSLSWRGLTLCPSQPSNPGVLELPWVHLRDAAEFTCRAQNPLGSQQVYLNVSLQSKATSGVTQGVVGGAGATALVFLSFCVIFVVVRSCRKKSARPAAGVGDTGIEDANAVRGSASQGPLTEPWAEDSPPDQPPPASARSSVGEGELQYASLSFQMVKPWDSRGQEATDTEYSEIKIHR

[5] = test system: Trypanosoma cruzi; assay: Trypanosoma cruzi phosphomannomutase and mannose-1-phosphate guanylyltransferase assay; assay type: functional; conditions: 10 µM
[6] = target: T2, Arginase-2, mitochondrial (Homo sapiens) (UniProt P78540); assay: in vitro enzyme assay to detect the production of urea directly proportional to the activity of Arginase II; assay type: functional; conditions: 33.3 µM; also: in the data most compounds retested in dose-response had high values
T2 sequence (whole entry): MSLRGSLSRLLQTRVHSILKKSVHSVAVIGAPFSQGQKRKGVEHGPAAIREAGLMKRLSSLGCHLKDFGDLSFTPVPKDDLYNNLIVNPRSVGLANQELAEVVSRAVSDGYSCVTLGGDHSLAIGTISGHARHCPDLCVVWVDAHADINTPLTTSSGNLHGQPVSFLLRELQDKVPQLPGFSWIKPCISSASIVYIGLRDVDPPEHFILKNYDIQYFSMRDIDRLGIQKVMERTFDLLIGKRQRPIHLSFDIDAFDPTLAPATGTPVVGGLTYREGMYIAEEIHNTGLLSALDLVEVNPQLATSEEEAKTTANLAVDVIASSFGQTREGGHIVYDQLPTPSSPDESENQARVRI

[7] = target: T3, Proteasome subunit beta (Trypanosoma cruzi) (UniProt O96673); assay: Trypanosoma cruzi proteasome chymotrypsin-like activity (TcProtChymo) assay.; also: in the data most compounds retested in dose-response had high values; assay type: functional; conditions: 9.37 µM
T3 sequence (whole entry): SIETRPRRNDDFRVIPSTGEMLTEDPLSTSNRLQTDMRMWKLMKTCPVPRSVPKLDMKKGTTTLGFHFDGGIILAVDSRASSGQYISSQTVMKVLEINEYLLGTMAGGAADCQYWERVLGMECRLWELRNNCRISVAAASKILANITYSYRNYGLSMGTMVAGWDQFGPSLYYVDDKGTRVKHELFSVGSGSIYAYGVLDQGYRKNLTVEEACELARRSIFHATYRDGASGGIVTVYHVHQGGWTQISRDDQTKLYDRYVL

[8] = organism: Homo sapiens; assay: To identify inhibition of the IFN signalling (Jak-Stat) pathway via expression of an eGFP reporter gene under the control of an IFN-stimulated response element (ISRE) containing MxA promoter.; assay type: functional; conditions: 30 µM
[9] = target: T4, Tyrosyl-tRNA synthetase, putative (Trypanosoma cruzi (strain CL Brener)) (UniProt Q4DSP6); assay: Trypanosoma cruzi tyrosyl tRNA synthetase (TcYRS) _High Tyrosine SOP; assay type: functional; conditions: 30 µM; also: in the data most compounds retested in dose-response had high values
T4 sequence (whole entry): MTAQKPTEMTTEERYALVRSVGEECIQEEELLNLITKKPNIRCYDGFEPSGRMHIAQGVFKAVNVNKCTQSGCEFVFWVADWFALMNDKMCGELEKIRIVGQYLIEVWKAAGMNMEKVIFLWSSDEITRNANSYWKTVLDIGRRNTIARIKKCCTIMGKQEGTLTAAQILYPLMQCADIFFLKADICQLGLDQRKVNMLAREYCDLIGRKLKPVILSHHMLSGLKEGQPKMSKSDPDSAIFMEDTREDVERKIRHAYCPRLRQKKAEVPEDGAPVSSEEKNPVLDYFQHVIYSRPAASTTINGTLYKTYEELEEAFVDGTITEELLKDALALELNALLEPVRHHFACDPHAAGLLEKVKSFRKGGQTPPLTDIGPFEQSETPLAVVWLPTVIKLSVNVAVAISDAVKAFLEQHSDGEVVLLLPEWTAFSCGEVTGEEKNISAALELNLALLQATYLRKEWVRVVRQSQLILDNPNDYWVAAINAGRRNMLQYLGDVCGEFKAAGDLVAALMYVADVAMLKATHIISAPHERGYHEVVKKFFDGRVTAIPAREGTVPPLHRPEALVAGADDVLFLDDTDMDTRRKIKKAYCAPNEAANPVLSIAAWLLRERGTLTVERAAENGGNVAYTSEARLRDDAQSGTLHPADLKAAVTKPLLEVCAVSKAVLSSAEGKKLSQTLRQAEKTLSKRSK

[10] = target: T4, Tyrosyl-tRNA synthetase, putative (Trypanosoma cruzi (strain CL Brener)); assay: Trypanosoma cruzi tyrosyl tRNA synthetase (TcYRS) SOP; assay type: functional; conditions: 30 µM
[11] = target: Chromo domain-containing protein 1 (Saccharomyces cerevisiae (strain ATCC 204508 / S288c) (Baker's yeast)) (UniProt P32657); assay: ScCHD-1 Enzyme Inhibition Assay; assay type: functional; conditions: 30 µM; also: in the data most compounds retested in dose-response had high values
Chromo domain-containing protein 1 (Saccharomyces cerevisiae (strain ATCC 204508 / S288c) (Baker's yeast)), sequence (P32657 whole entry, the tested form may be a part): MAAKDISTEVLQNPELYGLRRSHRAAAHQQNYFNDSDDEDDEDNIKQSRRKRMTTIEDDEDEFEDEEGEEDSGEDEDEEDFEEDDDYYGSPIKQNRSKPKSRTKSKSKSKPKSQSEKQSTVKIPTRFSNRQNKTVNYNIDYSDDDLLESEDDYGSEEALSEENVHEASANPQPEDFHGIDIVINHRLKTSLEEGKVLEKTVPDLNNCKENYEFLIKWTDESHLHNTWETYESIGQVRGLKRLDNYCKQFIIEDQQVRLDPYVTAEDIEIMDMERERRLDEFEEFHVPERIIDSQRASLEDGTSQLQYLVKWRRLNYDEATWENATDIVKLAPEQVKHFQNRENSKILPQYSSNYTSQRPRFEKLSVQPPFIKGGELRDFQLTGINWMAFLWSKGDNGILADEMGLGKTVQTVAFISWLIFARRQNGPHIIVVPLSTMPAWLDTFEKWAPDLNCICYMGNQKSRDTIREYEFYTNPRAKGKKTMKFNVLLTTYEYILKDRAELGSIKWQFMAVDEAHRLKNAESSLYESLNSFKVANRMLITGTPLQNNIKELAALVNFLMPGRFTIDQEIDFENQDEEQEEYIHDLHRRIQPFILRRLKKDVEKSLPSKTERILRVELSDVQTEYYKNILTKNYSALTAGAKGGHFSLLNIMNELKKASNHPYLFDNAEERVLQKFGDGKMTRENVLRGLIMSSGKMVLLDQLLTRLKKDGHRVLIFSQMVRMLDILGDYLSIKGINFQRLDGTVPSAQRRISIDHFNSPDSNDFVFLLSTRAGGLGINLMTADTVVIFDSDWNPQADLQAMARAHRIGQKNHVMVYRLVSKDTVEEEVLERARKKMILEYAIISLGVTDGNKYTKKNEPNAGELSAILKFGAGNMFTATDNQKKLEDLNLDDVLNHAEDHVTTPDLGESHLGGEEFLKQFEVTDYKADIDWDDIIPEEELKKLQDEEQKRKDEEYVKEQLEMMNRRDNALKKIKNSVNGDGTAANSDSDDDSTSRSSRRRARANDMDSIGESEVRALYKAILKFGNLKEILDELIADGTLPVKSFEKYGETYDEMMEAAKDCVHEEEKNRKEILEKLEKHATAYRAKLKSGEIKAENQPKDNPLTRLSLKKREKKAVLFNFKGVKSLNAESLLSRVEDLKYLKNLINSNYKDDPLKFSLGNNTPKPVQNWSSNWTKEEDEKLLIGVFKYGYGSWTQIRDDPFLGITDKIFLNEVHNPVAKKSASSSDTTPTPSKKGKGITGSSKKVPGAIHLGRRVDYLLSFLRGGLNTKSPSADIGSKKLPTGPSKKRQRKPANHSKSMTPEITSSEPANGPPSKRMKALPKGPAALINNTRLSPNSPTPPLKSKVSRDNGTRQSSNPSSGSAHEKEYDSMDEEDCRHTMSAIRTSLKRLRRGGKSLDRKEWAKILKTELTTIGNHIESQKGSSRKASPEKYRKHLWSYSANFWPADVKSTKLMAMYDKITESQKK

Row | Structure (SMILES) | Percent Effect [1] [%] | Percent Effect [2] [%] | Percent Effect [3] [%] | Percent Effect [4] [%] | Percent Effect [5] [%] | Percent Effect [6] [%] | Percent Effect [7] [%] | Percent Effect [8] [%] | Percent Effect [9] [%] | Percent Effect [10] [%] | Percent Effect [11] [%]
1 | Cc1cc2nc(SCC(=O)N3CCCC3)n(-c3ccccc3)c(=O)c2[nH]1 | -2.59 | 2.63 | 7.28 | -3.44 | -3.02 | 9.47 | 19.6 | -5.99 | 6.38 | 2.6 | -5.49
2 | O=C(NCCCn1cccn1)C1(c2ccc(Br)cc2)CC1 | 0.127 | 8.22 | 12.9 | -1.49 | -3.13 | 2.73 | 10.1 | 8.94 | 4.3 | 10 | -4.29
3 | CCc1noc(C(C)N2CCN(Cc3nc(C)c(C)o3)CC2)n1 (stereo not given) | -2.85 | 0 | 6.83 | 1.87 | -6.39 | -0.766 | 0.668 | 20.8 | -5.39 | -7.32 | 2.3
4 | Cc1cc(C)c(CNC(=O)NCCOc2ccc3c(c2)CCC3)c(=O)[nH]1 | -3.48 | -5.26 | 0.256 | 7.3 | 9.96 | 0.383 | 0 | 3.96 | 1.47 | 0 | 3.04
5 | Cc1oncc1C(=O)N1CCC2(CCN(Cc3ccccn3)C2=O)C1 (stereo not given) | -5.3 | -2.74 | -0.544 | 4.81 | -2.78 | -3.19 | 8.82 | 15.6 | 2.08 | 1.24 | -0.071
6 | Cc1cc(CN(C)Cc2cc3c(cc2OC(F)F)OCO3)on1 | -6.72 | 2.7 | 1.74 | -1.22 | -0.684 | 3.23 | 5.24 | -2.07 | 0 | 1.24 | -2.37
7 | CCc1nc(NCCCOC)c2c(n1)c(C)nn2C | 0.06 | 17.3 | 0.763 | 2.98 | 1.18 | -0.176 | 20.1 | 29.9 | 5.29 | 17.9 | -11.5
8 | COc1c(CNC2CCCc3ccccc32)c(C(C)C)nn1C (stereo not given) | -5.37 | 21.6 | -16.6 | 17.5 | 7.71 | -5.73 | 3.59 | 6.78 | 4.95 | 18.3 | -4.82
9 | N#Cc1ccc(CNC(=O)NC2CCN(CC(F)F)CC2)cc1 | -5.31 | 2.7 | 0.0143 | 20.2 | 10.8 | -2.23 | 12.3 | 8.62 | 4.3 | 16.1 | -4.65
10 | O=S(=O)(NCc1ccccc1Cn1cncn1)C1CCCC1 | -2.89 | 8.86 | 4.47 | 2.98 | -3.59 | 1.5 | 10.1 | 5.73 | 8.33 | 12.7 | -12.6
